Drawing on PubChem BioAssay (NCI), this text covers growth for 8 molecules.

Test systems include MOLT-4 leukemia; SR leukemia; RPMI-8226 leukemia; OVCAR-8 ovarian; OVCAR-5 ovarian; SK-OV-3 ovarian; IGROV1 ovarian; OVCAR-3 ovarian; HS 578T breast; NCI/ADR-RES ovarian; T-47D breast; BT-549 breast; MDA-MB-435 melanoma; SW-620 colon; MCF7 breast; HCT-116 colon; HCC-2998 colon; KM12 colon; OVCAR-4 ovarian.
Common to all, as to assay: NCI-60 one-dose screen, 48 h (100 = growth as untreated, 0 = no growth, -100 = all killed)
Details in all cases: 10 µM unless noted

About 83,000 compounds went through this panel and 20% of them were active in at least one assay; those are over-represented in the sample as a whole.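 Negative percent growth values reflect cell death: -40 means 40% of the cells present at the start died, and -100 means all died.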 Unmarked numbers belong to inactive results. Active and inactive are the calls of the source. The calls were made as follows: active = growth percent below 10; inactive = the rest.

In the case of `COc1ccc(/C=C\c2cc(OC)c(OC)c(OC)c2)c(NS(=O)(=O)c2ccc(C)cc2)c1O`, the growth is 20.8% in the test on MOLT-4 leukemia; 17.2% with SR leukemia; 31.5% in the test with RPMI-8226 leukemia; 25.1% with OVCAR-8 ovarian; 38.8% with OVCAR-5 ovarian; 25.1% in the test with SK-OV-3 ovarian. For the same molecule, the growth in the test on IGROV1 ovarian is 32.2%; in the test with OVCAR-3 ovarian, -30.9% (active); in the test with HS 578T breast, 39.9%; with NCI/ADR-RES ovarian, 7.57% (active); in the test on T-47D breast, 96.4%; in the test on BT-549 breast, 30.6%. Moreover, the growth was -33.1% (active) in the test on MDA-MB-435 melanoma; 24.9% in the test on SW-620 colon; 14.3% in the test on MCF7 breast; 8.54% (active) in the test on HCT-116 colon; 18.7% with HCC-2998 colon; 3.96% (active) with KM12 colon.

Consider `CC1(C)C(C(=O)c2cn(CCCCF)c3ccccc23)C1(C)C`, for which the growth is 77.8% in the test with MOLT-4 leukemia; 77.9% with SR leukemia; 81.5% in the test with RPMI-8226 leukemia; 82% in the test on OVCAR-8 ovarian; 103% in the test with OVCAR-5 ovarian; 102% in the test with SK-OV-3 ovarian. Also, the growth with IGROV1 ovarian is 114%; in the test on OVCAR-3 ovarian, 105%; in the test with HS 578T breast, 88.5%; with NCI/ADR-RES ovarian, 98.1%; in the test on T-47D breast, 78.6%; with BT-549 breast, 100%. Besides, the growth is 108% with MDA-MB-435 melanoma; 99.1% with SW-620 colon; 89% with MCF7 breast; 90.4% in the test with HCT-116 colon; 116% with HCC-2998 colon; 102% in the test with KM12 colon.

`C=C1[C@@H](C)[C@H]2[C@H](Cc3ccccc3)NC(=O)[C@]23[C@@H](O)/C=C/[C@@](C)(O)C(=O)[C@@H](C)C/C=C/[C@H]3[C@@H]1O`: the growth was 61.5% in the test on MOLT-4 leukemia; 64.3% with SR leukemia; 68.4% in the test on RPMI-8226 leukemia; 69.3% in the test with OVCAR-8 ovarian; 38.1% in the test with OVCAR-5 ovarian; 38.1% in the test with SK-OV-3 ovarian. In addition, the growth is 70.5% in the test with IGROV1 ovarian; 46.2% in the test with OVCAR-3 ovarian; -11.7% (active) in the test on HS 578T breast; 94.6% with NCI/ADR-RES ovarian; 48.3% in the test on T-47D breast; 63.1% in the test on BT-549 breast. For the same molecule, the growth with MDA-MB-435 melanoma was 80.5%; with SW-620 colon, 41.8%; in the test on MCF7 breast it was 63.8%; with HCT-116 colon it was 50.1%; in the test on HCC-2998 colon, 62.4%; in the test with KM12 colon it was 81.5%.

As for `C#Cc1ccc2c(c1)C(c1ccccc1)=NCC(=O)N2C`, the growth in the test with MOLT-4 leukemia is 39.5%; in the test with SR leukemia, 38.3%; in the test with RPMI-8226 leukemia, 64.5%; in the test on OVCAR-8 ovarian it was 63.3%; in the test on OVCAR-5 ovarian, 85.5%; with OVCAR-4 ovarian it was 90.9%. Further, the growth is 31.6% in the test on SK-OV-3 ovarian; 9.19% (active) in the test with OVCAR-3 ovarian; 56.4% with HS 578T breast; 17.1% with NCI/ADR-RES ovarian; 51.6% with T-47D breast; 45.2% in the test with BT-549 breast. The growth was 11.4% in the test with MDA-MB-435 melanoma; 30.6% in the test on SW-620 colon; 18.4% with MCF7 breast; 18.9% in the test on HCT-116 colon; 70.5% with HCC-2998 colon; 28.8% in the test with KM12 colon.

Turning to `ClCCN(CCCl)c1ccc(-n2cnc3c(Cl)ncnc32)cc1`, the growth in the test with MOLT-4 leukemia was 7.06% (active); in the test with SR leukemia, -29.2% (active); in the test on RPMI-8226 leukemia, 59.6%; with OVCAR-8 ovarian it was 35.1%; in the test with OVCAR-5 ovarian it was 117%; with SK-OV-3 ovarian it was 90.5%. Moreover, the growth was -84.5% (active) with IGROV1 ovarian; -35.4% (active) with OVCAR-3 ovarian; 49.5% with HS 578T breast; 61% with NCI/ADR-RES ovarian; 41.1% with T-47D breast; 46.9% with MDA-MB-435 melanoma. The growth in the test on SW-620 colon was -73.8% (active); with MCF7 breast, 25.7%; in the test with HCT-116 colon it was 33.6%; with HCC-2998 colon it was 82.6%; in the test on KM12 colon, 46.3%.

For the molecule `COC(=O)[C@@H](C[C@H](Cc1ccccc1)NC(=O)c1csc([C@@H](C[C@H](C(C)C)N(C)C(=O)[C@@H](NC(=O)[C@H]2CCCCN2C)C(C)C)OC(C)=O)n1)NC(=O)OCc1ccccc1`, the growth in the test on MOLT-4 leukemia is 11.8% [9.5 µM]; in the test on SR leukemia it was -23.3% [9.5 µM] (active); in the test on RPMI-8226 leukemia it was -9.01% [9.5 µM] (active); with OVCAR-8 ovarian it was 13.3% [9.5 µM]; in the test with OVCAR-5 ovarian, 42.2% [9.5 µM]; in the test on SK-OV-3 ovarian, 12.4% [9.5 µM]. The growth in the test on IGROV1 ovarian was 13.2% [9.5 µM]; with OVCAR-3 ovarian, -23.7% [9.5 µM] (active); in the test on HS 578T breast, 12.9% [9.5 µM]; in the test on NCI/ADR-RES ovarian, 13.9% [9.5 µM]; in the test on T-47D breast, 78.8% [9.5 µM]; in the test with BT-549 breast, -28% [9.5 µM] (active). Also, the growth in the test with MDA-MB-435 melanoma is -36% [9.5 µM] (active); in the test on SW-620 colon, 26.1% [9.5 µM]; in the test with MCF7 breast, 27.8% [9.5 µM]; in the test with HCT-116 colon, 1.64% [9.5 µM] (active); with HCC-2998 colon it was 19.5% [9.5 µM].

Regarding `CCCCCCCCCCCCCC[P+](CCCCCC)(CCCCCC)CCCCCC`, the growth was 51.6% in the test on MOLT-4 leukemia; 62.4% in the test on SR leukemia; 59.4% in the test with RPMI-8226 leukemia; -79.9% (active) in the test on OVCAR-8 ovarian; -7.29% (active) in the test on OVCAR-5 ovarian; -91.8% (active) with OVCAR-4 ovarian. Moreover, the growth was -3.34% (active) in the test with SK-OV-3 ovarian; -100% (active) in the test with OVCAR-3 ovarian; -35.8% (active) in the test with HS 578T breast; -10.5% (active) with NCI/ADR-RES ovarian; -14.8% (active) in the test on T-47D breast; -81% (active) in the test with MDA-MB-435 melanoma. Further, the growth was -86.3% (active) in the test with SW-620 colon; -51.8% (active) in the test on MCF7 breast; -70.8% (active) in the test with HCT-116 colon; -24.4% (active) with HCC-2998 colon; -100% (active) in the test with KM12 colon.

`CN1CCC(c2c[nH]c3ccccc23)C1` (stereo unspecified): the growth in the test with MOLT-4 leukemia was 105%; in the test with SR leukemia, 96.6%; in the test on RPMI-8226 leukemia it was 79.7%; with OVCAR-8 ovarian, 96.4%; with OVCAR-5 ovarian, 77%; with OVCAR-4 ovarian, 107%. Besides, the growth in the test with SK-OV-3 ovarian was 99.4%; in the test with OVCAR-3 ovarian it was 103%; in the test with HS 578T breast it was 113%; in the test with NCI/ADR-RES ovarian, 94.5%; in the test with T-47D breast, 97%; in the test with BT-549 breast, 110%. For the same molecule, the growth in the test on MDA-MB-435 melanoma was 97.9%; with SW-620 colon, 104%; with MCF7 breast, 94.8%; with HCT-116 colon it was 94.2%; with HCC-2998 colon, 94.1%; in the test with KM12 colon, 107%.
